Screening results (PubChem BioAssay)
Only some compounds are listed: those with a hit (about 3.5% of all), similar ones and a draw of the others.
Sm TGR inh – inhibitors of Schistosoma mansoni thioredoxin glutathione reductase. Q962Y6. purified TGR, DTNB reduction, TNB absorbance 405 nm. Potency, µM (highest dose often 114 µM), without a hit: at the top dose activity change, negative = inhibition, usual class: inhibitors. 360,000 tested, 3% active; also: % is scaled to controls: 0 for no effect and ±100 for the full control effect; nearly all actives have a fitted effect of over 60% in size
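Kinetic colorimetric format: TGR-catalysed, NADPH-driven DTNB reduction monitored via TNB absorbance. Enzyme dispensed at 20 nM; compound exposure 15 min at room temperature before reaction start.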
LmPK inhibitor – blocks Leishmania mexicana pyruvate kinase activity | Q27686 | purified LmPK, Kinase-Glo ATP luminescence, 1 h | Potency, µM (titrated, usually from 57.5 µM), without a hit: at the highest dose activity change, negative = inhibition, usual class: inhibitors | 290,000 tested, 0.37% active | AID 1721; also: % is scaled to controls: 0 for no effect and ±100 for the full control effect
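Purified LmPK (0.1 nM) with 0.5 mM PEP and 0.1 mM ADP in imidazole buffer pH 7.2 with MgCl2/KCl, 1 h at room temperature. ATP formed was read by luciferase luminescence and normalized to no-enzyme and uninhibited controls.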
NS1 inh – influenza NS1 inhibition | Potency, µM (titrated, usually from 46.1 µM), without a hit: at the top dose activity, positive = more growth | 270,000 tested, 0.4% active | AID 2326; calls by dose curve; also: actives are rising curves; nearly all actives have a fitted effect of over 50% in size
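A cell-based growth assay was used: compounds that relieve NS1-induced slow growth of budding yeast raise OD600. Assay medium was yeast nitrogen base with ammonium sulphate and -URA supplement, pH 6.0, with 2% galactose.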
Tb PYK inh – blocks Trypanosoma brucei pyruvate kinase; Potency, µM (series often up to 76.8 µM), without a hit: top-dose activity, negative = inhibition, actives largely listed as inhibitors; TbPYK enzyme, Kinase-Glo Plus ATP luminescence, 45 min; 410,000 tested, 0.12% active; AID 624173; also: % is scaled to controls: 0 for no effect and ±100 for the full control effect; nearly all actives have a fitted effect of over 50% in size
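Activity of T. brucei pyruvate kinase was followed by Kinase-Glo Plus luminescence after the enzyme reacted 45 min at room temperature with 130 uM ADP (final) and substrate. Test compounds were added before ADP at multiple concentrations.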
Giardia FBPA inh – blocks Giardia fructose-bisphosphate aldolase activity | A8B2U2 | purified Giardia FBPA | Potency, µM (doses to about 59.6 µM), for the others: top-dose activity, negative = inhibition, usual class: inhibitors | 290,000 tested, 0.71% active | AID 2451; also: % is scaled to controls: 0 for no effect and ±100 for the full control effect; nearly all actives have a fitted effect of over 55% in size
Target sequence (A8B2U2 whole entry, looked up): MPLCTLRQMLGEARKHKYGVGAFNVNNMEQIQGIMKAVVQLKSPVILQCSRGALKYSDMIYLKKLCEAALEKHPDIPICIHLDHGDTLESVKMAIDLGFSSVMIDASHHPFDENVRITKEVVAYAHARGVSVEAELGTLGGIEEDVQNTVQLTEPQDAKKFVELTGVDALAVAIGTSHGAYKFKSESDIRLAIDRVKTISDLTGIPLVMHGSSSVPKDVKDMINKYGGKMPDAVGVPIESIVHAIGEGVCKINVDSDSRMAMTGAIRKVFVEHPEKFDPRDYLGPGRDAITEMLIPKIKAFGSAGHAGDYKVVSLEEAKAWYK
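40 nM FBPA preincubated 10 min at RT with compound (up to 57.5 uM final), then substrate plus GAPDH/TPI/NAD/arsenate coupling and diaphorase/resazurin added. Fluorescence read after 20 min at RT, 525/598 nm.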
RE007 growth inh – less growth of the S. pombe RE007 Vpr strain; S. pombe RE007 Vpr strain, BacTiter-Glo ATP luminescence, 24 h; Potency, µM (titrated, usually from 92.2 µM), for inactives: at the top dose activity change, negative = less growth, most hits filed as inhibitors; 360,000 tested, 0.21% active; AID 651644; active = well fitted falling curve with a large enough effect; inconclusive = small, poorly fitted or top-dose-only effect; inactive = no such curve, though single readings can be large or run the other way; also: % is scaled to controls: 0 for no effect and ±100 for the full control effect; nearly all actives have a fitted effect of over 50% in size
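Fission yeast strain RE007, carrying one chromosomally integrated HIV-1 vpr copy, was seeded at OD 0.01 in PMG+AL medium with 23 nL pinned compound. After 24 h at 30 °C and 99% humidity, viability was read by BacTiter-Glo luminescence.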
An asterisk follows results filed as active; ? = inconclusive; nt = no result given; [ ] = remark or other dose. Unless noted, calls follow the shape of the dose curve; as a rule, active = well fitted curve in the direction sought with a large enough effect; inconclusive = small, poorly fitted or top-dose-only effect, or another doubt; inactive = no such curve, though single readings can be large; an effect the other way counts as inactive or inconclusive. Potency is read from the fitted curve at half-maximal effect.

SMILES | Sm TGR inh | LmPK inhibitor | NS1 inh | Tb PYK inh | Giardia FBPA inh | RE007 growth inh
O=C(O)c1ccc(Cn2cc(/C=C\[N+](=O)[O-])c3ccccc32)o1 | 3.2µM* | -4% | 25% | -7% | 17% | 0%
O=C(CNC(=O)c1ccc(Br)cc1)c1ccc(Br)cc1 | 8% | 0% | 19% | 3% | 11% | 3%
CCCCc1nnc(SCc2cc(=O)c3cc(F)ccc3[nH]2)n1C | 4% | nt | nt | -1% | nt | nt
CC1=C(Nc2ccc(C(=O)O)cc2)C(=O)c2ccccc2C1=O | 22µM* | 0% | -2% | 5% | ? | -20%
Cc1occc1-c1nnc(SCC(=O)c2ccc(Cl)cc2)n1CC1CCCO1 (stereo not given) | 20µM* | 0% | 9% | -20% | -10% | 8%
CCOc1ccc(-c2cnc(NCc3ccc(OC)cc3OC)n2C)cc1 | -2% | nt | nt | 10% | nt | nt
N#CCc1ccc(NC(=O)/C=C/c2ccc([N+](=O)[O-])o2)cc1 | 4.5µM* | 8% | nt | 2% | ? | 7%
COCCn1c(C)cc(O)c(C(c2ccccc2Cl)N2CCCCC2)c1=O (stereo not given) | 28µM* | nt | nt | 5% | nt | nt
CCn1c(=O)c2c(n3c(=S)[nH]nc13)-c1ccccc1CC21CCCCC1 | -8% | 14µM* | nt | ? | 5% | 0%
O=C1CCN(Cc2ccccc2)S(=O)(=O)c2ccccc21 | 20µM* | 3% | 5% | -9% | -13% | -4%
N/C(=N\N=C\c1ccc(O)cc1)c1nonc1N | 2% | ? | nt | -16% | 3% | -3%
O=C(NNC1CC(=O)N(c2ccc(F)cc2)C1=O)c1cccnc1 (stereo not given) | 7.9µM* | 1% | 1% | 4% | 1% | 7%
Cc1cccc2cc(CN(CC3CCCO3)C(=O)c3ccco3)c(=O)[nH]c12 (stereo not given) | 35µM* | 2% | 3% | -16% | 4% | 3%
CC(C)CCn1c(=O)c2cccnc2n(CC(=O)Nc2ccc(F)cc2)c1=O | 7% | nt | nt | 2% | nt | nt
CCCC[n+]1ccn(C2=C([O-])c3ccccc3C(=O)/C2=N\S(=O)(=O)c2ccccc2)c1 | 3% | -7% | 7% | 5% | nt | -2%
Cc1ccccc1CNC(=O)C(=O)NCC(c1ccco1)S(=O)(=O)c1cccs1 (stereo not given) | ? | nt | nt | -5% | nt | nt
CCOc1ccc(NC(=O)c2c(NC(=O)c3ccccc3Br)sc3c2CCC(C)C3)cc1 (stereo not given) | -7% | nt | nt | -12% | nt | nt
CC(=O)NCCNc1ncncc1-c1ccc(N(C)C)cc1 | nt | nt | nt | nt | -16% | nt
CCOC(=O)c1c(C)c(-c2ccccc2)n(CC(=O)Nc2cc(C)ccc2OC)c1C | 0% | nt | nt | 1% | nt | nt
CS(=O)(=O)N1N=C(c2ccco2)CC1c1ccc(Cl)cc1Cl (stereo not given) | 28µM* | 2% | -2% | 10% | -3% | 23%
CC(C)(C)C(=O)Nc1c(C(=O)N2CCN(c3ccc(F)cc3)CC2)oc2ccccc12 | 0% | nt | nt | 3% | nt | nt
Cc1c(C(=O)N(C)C)sc2c1c(=O)n(-c1ccc(Cl)c(Cl)c1)c(=O)n2Cc1ccc(F)cc1 | 5% | nt | nt | -5% | nt | nt
CN(Cc1ccc(Cl)s1)C(=O)CCl | 2.8µM* | -3% | nt | 1% | -1% | 2%
Cc1ccc(CNC(=O)C2CCN(S(=O)(=O)c3c(C)noc3/C=C/c3ccco3)CC2)cc1 | 40µM* | 7% | -10% | 2% | -5% | 4%
Cc1ccc(N=C2NC(=O)/C(=C/C=C/c3ccco3)S2)cc1 | 45µM* | -4% | 17% | 1% | -14% | 1%
SMILES | Sm TGR inh | LmPK inhibitor | NS1 inh | Tb PYK inh | Giardia FBPA inh | RE007 growth inh
Cc1ccc(N2CCN(C(=O)c3nn(C)c4c3CSc3ccccc3-4)CC2C)cc1 (stereo not given) | 4% | nt | nt | 3% | nt | nt
O=C1c2sc3nc4n(c(=O)c3c2CCC1Br)CCCCC4 (stereo not given) | ? | 28µM* | -25% | ? | 20µM* | 2%
CCn1c(SCC(=O)N/N=C/C=C/c2ccco2)nnc1-c1ccc(OC)cc1 | 32µM* | 9% | 24% | -7% | ? | -1%
COc1cccc(=O)c2c(C)n(-c3cc(C)cc(C)c3)c(C)c12 | 0% | 4% | 2% | 6% | 0% | -16%
Cn1c(/N=C/c2cccs2)nc2ccccc21 | 0% | 14µM* | 0% | -14% | -2% | -3%
CCOc1ccccc1NC(=O)C1CCC(CNS(=O)(=O)c2ccc3c(c2)CCCC(=O)N3)CC1 (stereo not given) | 4% | nt | nt | -5% | nt | nt
COc1ccccc1N1CCN(Cc2ccc(-c3ccccc3[N+](=O)[O-])o2)CC1 | 25µM* | -4% | -6% | -2% | -26% | -10%
CCCCC(=O)NC1CC(=O)N(c2ccc3c(c2)OCCO3)C1 (stereo not given) | -9% | nt | nt | 6% | nt | nt
CCOC(=O)C1CCCN(C2CC(=O)N(c3cccc(C)c3)C2=O)C1 (stereo not given) | 25µM* | 1% | -53% | 4% | -21% | 25µM*
CCC1S/C(=N/N=C/c2ccco2)N(Cc2ccccc2C)C1=O (stereo not given) | 40µM* | -2% | -5% | -1% | 0% | 18%
COc1ccccc1CNC(=O)c1cc2cc(C)ccc2n1C | 12% | nt | nt | -8% | nt | nt
O=C(O)/C=C/C(O)c1ccc(Cl)cc1 (stereo not given) | 25µM* | nt | 3% | 0% | 2% | -5%
Cc1ccc(C(=O)O/N=C(\N)c2ccccn2)cc1 | 1% | 14µM* | -26% | ? | 6% | ?
CCOC(=O)c1c(/N=C/c2c(O)n(-c3ccc(F)cc3)c(=S)[nH]c2=O)sc2c1CCCC2 | ? | 7% | 3% | -10% | -2% | -10%
COc1ccccc1CNC(=O)CCn1nc(C)c2c(C)n(-c3ccccc3)nc2c1=O | 1% | nt | nt | 2% | nt | nt
O=C(O)c1cccc(Nc2ccc3nonc3c2[N+](=O)[O-])c1 | ? | 0% | 14% | 7% | 3% | -2%
CCOCC(O)CSCc1ccc(Cl)cc1 (stereo not given) | 10µM* | 0% | 17% | nt | -4% | 5%[3.69 µM]
O=C(CSc1nc2scc(-c3ccco3)c2c(=O)n1-c1ccccc1)N1CCOCC1 | 45µM* | 9% | -3% | 0% | 1% | -8%
Cc1cccn2c(=O)cc(COc3ccc(NC(=O)c4cccc(F)c4)cc3)nc12 | -1% | nt | nt | 4% | nt | nt
CCN(CC)CCOC(=O)c1cccnc1 | nt | nt | nt | 2% | nt | nt
Cn1c(=O)c2c(SCC(=O)NCc3ccco3)nc(-c3ccccc3)nc2n(C)c1=O | 0% | nt | nt | 6% | nt | nt
